B1: unnamed (peptide)
chain: PIVPSSPAPPLPLSG
B2: unnamed (peptide)
chain: ISPPASPPPEFDFSK
B3: unnamed (peptide)
chain: PPIPIVPSSPAPPLP

Molecular target: AgAbp1
Experiment: SPOT peptide array binding signal intensity (averaged, normalized) (arbitrary units (background-subtracted, floor 0; scale differs between SH3 domains)); higher = stronger binding of the SH3 domain to the peptide
Summary of the method: (§1)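 GST-fused SH3 domains from four yeast species were expressed in E. coli BL21(DE3), purified on glutathione Sepharose and incubated at 10 μg/ml overnight at 4°C in TBS-based blocking buffer on cellulose membranes carrying synthetic 15-mer peptides, with cysteines replaced by serines. Bound protein was detected with anti-GST antibody, an HRP anti-mouse secondary and luminol, then imaged and quantified with Genespotter. Binding signal is the normalized, background-subtracted spot intensity averaged over replicates, in arbitrary units that differ between domains.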

Binder | SPOT peptide array binding signal intensity
B1 | ≤ 0
B3 | ≤ 0

Molecular target: AgBbc1
Experiment: as above
Summary of the method: as §1

Binder | SPOT peptide array binding signal intensity
B1 | ≤ 0
B3 | ≤ 0

Molecular target: AgBem1-D1
Experiment: as above
Summary of the method: as §1

Binder | SPOT peptide array binding signal intensity
B1 | ≤ 0
B3 | ≤ 0

Molecular target: AgBzz1-D1
Experiment: as above
Summary of the method: as §1

Binder | SPOT peptide array binding signal intensity
B1 | ≤ 0
B3 | 28

Molecular target: AgBzz1-D2
Experiment: as above
Summary of the method: as §1

Binder | SPOT peptide array binding signal intensity
B1 | ≤ 0
B3 | ≤ 0

Molecular target: AgCyk3
Experiment: as above
Summary of the method: as §1

Binder | SPOT peptide array binding signal intensity
B1 | ≤ 0
B3 | ≤ 0

Molecular target: AgFus1
Experiment: as above
Summary of the method: as §1

Binder | SPOT peptide array binding signal intensity
B1 | ≤ 0
B3 | ≤ 0

Molecular target: AgHof1
Experiment: as above
Summary of the method: as §1

Binder | SPOT peptide array binding signal intensity
B1 | ≤ 0
B3 | ≤ 0

Molecular target: AgHse1
Experiment: as above
Summary of the method: as §1

Binder | SPOT peptide array binding signal intensity
B1 | 13.5
B3 | ≤ 0

Molecular target: AgLsb1
Experiment: as above
Summary of the method: as §1

Binder | SPOT peptide array binding signal intensity
B1 | ≤ 0
B3 | ≤ 0

Molecular target: AgLsb4
Experiment: as above
Summary of the method: as §1

Binder | SPOT peptide array binding signal intensity
B1 | ≤ 0
B3 | ≤ 0

Molecular target: AgMyo5
Experiment: as above
Summary of the method: as §1

Binder | SPOT peptide array binding signal intensity
B1 | 3230
B3 | 2150

Molecular target: AgNbp2
Experiment: as above
Summary of the method: as §1

Binder | SPOT peptide array binding signal intensity
B1 | ≤ 0
B3 | ≤ 0

Molecular target: AgRvs167
Experiment: as above
Summary of the method: as §1

Binder | SPOT peptide array binding signal intensity
B1 | ≤ 0
B3 | ≤ 0

Molecular target: AgSho1
Experiment: as above
Summary of the method: as §1

Binder | SPOT peptide array binding signal intensity
B1 | ≤ 0
B3 | ≤ 0

Molecular target: AgSla1-D1-D2
Experiment: as above
Summary of the method: as §1

Binder | SPOT peptide array binding signal intensity
B1 | 7
B3 | ≤ 0

Molecular target: AgSla1-D3
Experiment: as above
Summary of the method: as §1

Binder | SPOT peptide array binding signal intensity
B1 | ≤ 0
B3 | ≤ 0

Molecular target: CaAbp1-D1
Experiment: as above
Summary of the method: as §1

Binder | SPOT peptide array binding signal intensity
B1 | ≤ 0
B3 | ≤ 0

Molecular target: CaAbp1-D2
Experiment: as above
Summary of the method: as §1

Binder | SPOT peptide array binding signal intensity
B1 | ≤ 0
B3 | ≤ 0

Molecular target: CaBbc1
Experiment: as above
Summary of the method: as §1

Binder | SPOT peptide array binding signal intensity
B1 | ≤ 0
B3 | 0.5

Molecular target: CaBem1-D1
Experiment: as above
Summary of the method: as §1

Binder | SPOT peptide array binding signal intensity
B1 | ≤ 0
B3 | ≤ 0

Molecular target: CaBzz1-D1
Experiment: as above
Summary of the method: as §1

Binder | SPOT peptide array binding signal intensity
B1 | 19
B3 | ≤ 0

Molecular target: CaBzz1-D2
Experiment: as above
Summary of the method: as §1

Binder | SPOT peptide array binding signal intensity
B1 | 11.2
B3 | ≤ 0

Molecular target: CaCyk3
Experiment: as above
Summary of the method: as §1

Binder | SPOT peptide array binding signal intensity
B1 | ≤ 0
B3 | ≤ 0

Molecular target: CaFus1
Experiment: as above
Summary of the method: as §1

Binder | SPOT peptide array binding signal intensity
B1 | 14.5
B3 | ≤ 0

Molecular target: CaHof1
Experiment: as above
Summary of the method: as §1

Binder | SPOT peptide array binding signal intensity
B1 | ≤ 0
B3 | ≤ 0

Molecular target: CaHse1
Experiment: as above
Summary of the method: as §1

Binder | SPOT peptide array binding signal intensity
B1 | ≤ 0
B3 | ≤ 0

Molecular target: CaLsb1
Experiment: as above
Summary of the method: as §1

Binder | SPOT peptide array binding signal intensity
B1 | ≤ 0
B3 | ≤ 0

Molecular target: CaLsb4
Experiment: as above
Summary of the method: as §1

Binder | SPOT peptide array binding signal intensity
B1 | ≤ 0
B3 | ≤ 0

Molecular target: CaMyo5
Experiment: as above
Summary of the method: as §1

Binder | SPOT peptide array binding signal intensity
B1 | 611
B3 | 833

Molecular target: CaNbp2
Experiment: as above
Summary of the method: as §1

Binder | SPOT peptide array binding signal intensity
B1 | 4.5

Molecular target: CaRvs167
Experiment: as above
Summary of the method: as §1

Binder | SPOT peptide array binding signal intensity
B1 | ≤ 0

Molecular target: CaRvs167-3
Experiment: as above
Summary of the method: as §1

Binder | SPOT peptide array binding signal intensity
B1 | 1

Molecular target: CaSho1
Experiment: as above
Summary of the method: as §1

Binder | SPOT peptide array binding signal intensity
B1 | ≤ 0

Molecular target: CaSla1-D1-D2
Experiment: as above
Summary of the method: as §1

Binder | SPOT peptide array binding signal intensity
B1 | 0.5

Molecular target: CaSla1-D3
Experiment: as above
Summary of the method: as §1

Binder | SPOT peptide array binding signal intensity
B1 | ≤ 0

Molecular target: ScAbp1
Experiment: as above
Summary of the method: as §1

Binder | SPOT peptide array binding signal intensity
B1 | ≤ 0

Molecular target: ScBbc1
Experiment: as above
Summary of the method: as §1

Binder | SPOT peptide array binding signal intensity
B1 | ≤ 0

Molecular target: ScBem1-D1
Experiment: as above
Summary of the method: as §1

Binder | SPOT peptide array binding signal intensity
B1 | ≤ 0

Molecular target: ScBzz1-D1
Experiment: as above
Summary of the method: as §1

Binder | SPOT peptide array binding signal intensity
B1 | 7.5

Molecular target: ScBzz1-D2
Experiment: as above
Summary of the method: as §1

Binder | SPOT peptide array binding signal intensity
B1 | 1.5

Molecular target: ScCyk3
Experiment: as above
Summary of the method: as §1

Binder | SPOT peptide array binding signal intensity
B1 | ≤ 0

Molecular target: ScFus1
Experiment: as above
Summary of the method: as §1

Binder | SPOT peptide array binding signal intensity
B1 | ≤ 0

Molecular target: ScHof1
Experiment: as above
Summary of the method: as §1

Binder | SPOT peptide array binding signal intensity
B1 | ≤ 0

Molecular target: ScHse1
Experiment: as above
Summary of the method: as §1

Binder | SPOT peptide array binding signal intensity
B1 | ≤ 0

Molecular target: ScLsb1
Experiment: as above
Summary of the method: as §1

Binder | SPOT peptide array binding signal intensity
B1 | ≤ 0

Molecular target: ScLsb2
Experiment: as above
Summary of the method: as §1

Binder | SPOT peptide array binding signal intensity
B1 | ≤ 0

Molecular target: ScLsb3
Experiment: as above
Summary of the method: as §1

Binder | SPOT peptide array binding signal intensity
B1 | ≤ 0

Molecular target: ScLsb4
Experiment: as above
Summary of the method: as §1

Binder | SPOT peptide array binding signal intensity
B1 | ≤ 0

Molecular target: ScMyo3
Experiment: as above
Summary of the method: as §1

Binder | SPOT peptide array binding signal intensity
B1 | 2720

Molecular target: ScMyo5
Experiment: as above
Summary of the method: as §1

Binder | SPOT peptide array binding signal intensity
B1 | 3220

Molecular target: ScNbp2
Experiment: as above
Summary of the method: as §1

Binder | SPOT peptide array binding signal intensity
B1 | ≤ 0

Molecular target: ScPex13
Experiment: as above
Summary of the method: as §1

Binder | SPOT peptide array binding signal intensity
B1 | ≤ 0

Molecular target: ScRvs167
Experiment: as above
Summary of the method: as §1

Binder | SPOT peptide array binding signal intensity
B1 | ≤ 0

Molecular target: ScSho1
Experiment: as above
Summary of the method: as §1

Binder | SPOT peptide array binding signal intensity
B1 | ≤ 0

Molecular target: ScSla1-D1-D2
Experiment: as above
Summary of the method: as §1

Binder | SPOT peptide array binding signal intensity
B1 | 1

Molecular target: ScSla1-D3
Experiment: as above
Summary of the method: as §1

Binder | SPOT peptide array binding signal intensity
B1 | 7.5

Molecular target: SpAbp1-D1
Experiment: as above
Summary of the method: as §1

Binder | SPOT peptide array binding signal intensity
B1 | ≤ 0

Molecular target: SpBbc1
Experiment: as above
Summary of the method: as §1

Binder | SPOT peptide array binding signal intensity
B1 | 6

Molecular target: SpBzz1-D1
Experiment: as above
Summary of the method: as §1

Binder | SPOT peptide array binding signal intensity
B1 | 52.5

Molecular target: SpBzz1-D2
Experiment: as above
Summary of the method: as §1

Binder | SPOT peptide array binding signal intensity
B1 | 1.5
B2 | 1

Molecular target: SpCyk3
Experiment: as above
Summary of the method: as §1

Binder | SPOT peptide array binding signal intensity
B1 | ≤ 0
B2 | ≤ 0

Molecular target: SpHof1
Experiment: as above
Summary of the method: as §1

Binder | SPOT peptide array binding signal intensity
B1 | ≤ 0
B2 | ≤ 0

Molecular target: SpHof1-2
Experiment: as above
Summary of the method: as §1

Binder | SPOT peptide array binding signal intensity
B1 | ≤ 0
B2 | 0.5

Molecular target: SpHof1-3
Experiment: as above
Summary of the method: as §1

Binder | SPOT peptide array binding signal intensity
B1 | ≤ 0
B2 | ≤ 0

Molecular target: SpHse1
Experiment: as above
Summary of the method: as §1

Binder | SPOT peptide array binding signal intensity
B1 | 7
B2 | 6

Molecular target: SpLsb1
Experiment: as above
Summary of the method: as §1

Binder | SPOT peptide array binding signal intensity
B1 | ≤ 0
B2 | ≤ 0

Molecular target: SpLsb4
Experiment: as above
Summary of the method: as §1

Binder | SPOT peptide array binding signal intensity
B1 | ≤ 0
B2 | ≤ 0

Molecular target: SpMyo1
Experiment: as above
Summary of the method: as §1

Binder | SPOT peptide array binding signal intensity
B1 | 1220
B2 | 877

Molecular target: SpNbp2
Experiment: as above
Summary of the method: as §1

Binder | SPOT peptide array binding signal intensity
B1 | ≤ 0
B2 | ≤ 0

Molecular target: SpPex13
Experiment: as above
Summary of the method: as §1

Binder | SPOT peptide array binding signal intensity
B1 | 1
B2 | ≤ 0

Molecular target: SpRvs167
Experiment: as above
Summary of the method: as §1

Binder | SPOT peptide array binding signal intensity
B1 | 3.5
B2 | ≤ 0

Molecular target: SpSla1-D1-D2
Experiment: as above
Summary of the method: as §1

Binder | SPOT peptide array binding signal intensity
B1 | ≤ 0
B2 | 1

Molecular target: SpSla1-D3
Experiment: as above
Summary of the method: as §1

Binder | SPOT peptide array binding signal intensity
B1 | ≤ 0
B2 | 3

Source: the supplement of paper PMC4466140
